# For some assays here: Measured potencies and affinities stand elsewhere.
# How the values were obtained:
# Set-up in all cases: scale not given: direction of the effect not stated beside the values
# [1] = target: Protein translocase subunit SecA (Escherichia coli (strain K12)) (UniProt P10408); experiment: Assay to Identify E. coli SecA ATPase Inhibitors; type: functional; details: 30 µM
# [2] = target: T1, Ubiquitin-activating enzyme e1, putative (Leishmania donovani (strain BPK282A1)) (UniProt E9BSI1); experiment: Leishmania donovani Ubiquitin Activating Enzyme (LdE1); type: functional; details: 30 µM
# T1 sequence (whole entry): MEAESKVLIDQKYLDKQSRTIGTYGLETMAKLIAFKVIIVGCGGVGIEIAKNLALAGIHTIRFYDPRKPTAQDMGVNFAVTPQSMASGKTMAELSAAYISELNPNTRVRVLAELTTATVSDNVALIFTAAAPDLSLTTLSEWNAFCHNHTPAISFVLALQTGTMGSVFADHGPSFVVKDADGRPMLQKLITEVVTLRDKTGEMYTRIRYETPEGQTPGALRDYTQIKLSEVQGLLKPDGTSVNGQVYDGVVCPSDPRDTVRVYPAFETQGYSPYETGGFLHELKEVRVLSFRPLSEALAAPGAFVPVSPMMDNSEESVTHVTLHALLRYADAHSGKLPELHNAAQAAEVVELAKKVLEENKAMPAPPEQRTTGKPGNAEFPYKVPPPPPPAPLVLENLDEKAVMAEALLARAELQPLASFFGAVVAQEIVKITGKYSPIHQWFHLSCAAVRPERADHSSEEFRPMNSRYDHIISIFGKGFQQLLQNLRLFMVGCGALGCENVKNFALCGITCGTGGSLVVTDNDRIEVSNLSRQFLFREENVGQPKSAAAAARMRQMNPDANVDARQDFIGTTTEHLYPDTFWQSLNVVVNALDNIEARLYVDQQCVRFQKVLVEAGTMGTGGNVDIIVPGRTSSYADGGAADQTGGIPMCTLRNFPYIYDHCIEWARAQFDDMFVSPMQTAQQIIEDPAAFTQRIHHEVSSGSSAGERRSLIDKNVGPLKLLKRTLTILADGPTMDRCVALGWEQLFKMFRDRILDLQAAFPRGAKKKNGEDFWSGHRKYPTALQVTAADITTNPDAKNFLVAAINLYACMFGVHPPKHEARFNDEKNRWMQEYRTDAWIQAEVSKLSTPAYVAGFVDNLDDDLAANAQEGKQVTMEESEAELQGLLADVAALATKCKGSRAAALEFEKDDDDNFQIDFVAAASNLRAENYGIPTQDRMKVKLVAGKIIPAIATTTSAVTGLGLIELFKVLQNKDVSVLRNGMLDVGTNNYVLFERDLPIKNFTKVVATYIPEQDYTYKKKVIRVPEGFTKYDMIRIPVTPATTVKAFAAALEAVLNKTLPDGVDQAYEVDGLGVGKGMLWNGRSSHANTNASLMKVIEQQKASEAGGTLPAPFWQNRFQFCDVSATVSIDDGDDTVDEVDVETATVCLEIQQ
# [3] = target: AMP-activated protein kinase, AMPK (Homo sapiens) (UniProt P54646+O43741+P54619+Q9UGJ0+Q9Y478+Q13131+Q9UGI9); experiment: AMP-dependent Kinase enzyme assay. An in vitro enzyme assay that detects ADP turnover that is directly proportional to AMPK activity. This uses naive AMPK that is activated during the assay with MK-8722; type: functional; details: 30 µM
# [4] = target: Sialic acid-binding Ig-like lectin 9 (Homo sapiens) (UniProt Q9Y336); experiment: Hs-Siglec9 ALPHAscreen SOP 20170721; details: 10 µM
# Trypanosoma cruzi = experiment: Trypanosoma cruzi phosphomannomutase and mannose-1-phosphate guanylyltransferase assay; type: functional; details: 10 µM
# [5] = target: T2, Arginase-2, mitochondrial (Homo sapiens) (UniProt P78540); experiment: in vitro enzyme assay to detect the production of urea directly proportional to the activity of Arginase II; type: functional; details: 33.3 µM; note: in the data most compounds retested in dose-response had high values
# T2 sequence (whole entry): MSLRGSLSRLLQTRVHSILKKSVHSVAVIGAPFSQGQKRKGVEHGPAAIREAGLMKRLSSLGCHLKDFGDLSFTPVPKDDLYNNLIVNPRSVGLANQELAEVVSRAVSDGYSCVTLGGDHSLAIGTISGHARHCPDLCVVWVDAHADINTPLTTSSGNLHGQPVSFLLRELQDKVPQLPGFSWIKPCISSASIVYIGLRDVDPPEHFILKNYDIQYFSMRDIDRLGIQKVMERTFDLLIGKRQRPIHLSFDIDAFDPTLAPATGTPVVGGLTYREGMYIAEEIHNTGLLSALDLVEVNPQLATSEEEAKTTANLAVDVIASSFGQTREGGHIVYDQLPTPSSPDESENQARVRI
# [6] = target: T3, Proteasome subunit beta (Trypanosoma cruzi) (UniProt O96673); experiment: Trypanosoma cruzi proteasome chymotrypsin-like activity (TcProtChymo) assay.; note: in the data most compounds retested in dose-response had high values; type: functional; details: 9.37 µM
# T3 sequence (whole entry): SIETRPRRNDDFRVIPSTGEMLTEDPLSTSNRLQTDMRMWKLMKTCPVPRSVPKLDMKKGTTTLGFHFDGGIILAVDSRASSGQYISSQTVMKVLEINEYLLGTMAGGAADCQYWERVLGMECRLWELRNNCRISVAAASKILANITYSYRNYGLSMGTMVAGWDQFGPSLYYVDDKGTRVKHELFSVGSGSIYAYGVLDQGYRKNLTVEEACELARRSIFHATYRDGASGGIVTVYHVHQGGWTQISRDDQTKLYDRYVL
# Homo sapiens = organism: Homo sapiens; experiment: To identify inhibition of the IFN signalling (Jak-Stat) pathway via expression of an eGFP reporter gene under the control of an IFN-stimulated response element (ISRE) containing MxA promoter.; type: functional; details: 30 µM
# [7] = target: T4, Tyrosyl-tRNA synthetase, putative (Trypanosoma cruzi (strain CL Brener)) (UniProt Q4DSP6); experiment: Trypanosoma cruzi tyrosyl tRNA synthetase (TcYRS) _High Tyrosine SOP; type: functional; details: 30 µM; note: in the data most compounds retested in dose-response had high values
# T4 sequence (whole entry): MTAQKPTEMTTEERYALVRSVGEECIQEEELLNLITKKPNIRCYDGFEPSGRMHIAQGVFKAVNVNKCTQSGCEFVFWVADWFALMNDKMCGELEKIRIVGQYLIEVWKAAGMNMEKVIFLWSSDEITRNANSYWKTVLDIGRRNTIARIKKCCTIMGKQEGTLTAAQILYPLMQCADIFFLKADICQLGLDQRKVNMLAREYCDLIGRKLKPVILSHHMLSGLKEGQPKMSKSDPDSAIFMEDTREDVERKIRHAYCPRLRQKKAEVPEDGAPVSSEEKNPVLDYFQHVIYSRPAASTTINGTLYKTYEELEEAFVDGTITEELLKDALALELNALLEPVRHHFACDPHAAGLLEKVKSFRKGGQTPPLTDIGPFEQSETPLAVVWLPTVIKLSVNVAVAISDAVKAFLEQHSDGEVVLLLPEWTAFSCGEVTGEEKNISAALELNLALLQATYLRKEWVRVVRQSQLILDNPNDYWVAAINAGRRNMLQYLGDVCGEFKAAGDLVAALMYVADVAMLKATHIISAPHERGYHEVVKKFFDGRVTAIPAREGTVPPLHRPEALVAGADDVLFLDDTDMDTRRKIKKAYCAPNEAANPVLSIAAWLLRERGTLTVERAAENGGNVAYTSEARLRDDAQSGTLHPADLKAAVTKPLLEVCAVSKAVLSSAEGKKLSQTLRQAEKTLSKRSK
# [8] = target: T4, Tyrosyl-tRNA synthetase, putative (Trypanosoma cruzi (strain CL Brener)); experiment: Trypanosoma cruzi tyrosyl tRNA synthetase (TcYRS) SOP; type: functional; details: 30 µM
# [9] = target: Chromo domain-containing protein 1 (Saccharomyces cerevisiae (strain ATCC 204508 / S288c) (Baker's yeast)) (UniProt P32657); experiment: ScCHD-1 Enzyme Inhibition Assay; type: functional; details: 30 µM; note: in the data most compounds retested in dose-response had high values
# Sequence of Chromo domain-containing protein 1 (Saccharomyces cerevisiae (strain ATCC 204508 / S288c) (Baker's yeast)) (P32657 whole entry, the tested form may be a part): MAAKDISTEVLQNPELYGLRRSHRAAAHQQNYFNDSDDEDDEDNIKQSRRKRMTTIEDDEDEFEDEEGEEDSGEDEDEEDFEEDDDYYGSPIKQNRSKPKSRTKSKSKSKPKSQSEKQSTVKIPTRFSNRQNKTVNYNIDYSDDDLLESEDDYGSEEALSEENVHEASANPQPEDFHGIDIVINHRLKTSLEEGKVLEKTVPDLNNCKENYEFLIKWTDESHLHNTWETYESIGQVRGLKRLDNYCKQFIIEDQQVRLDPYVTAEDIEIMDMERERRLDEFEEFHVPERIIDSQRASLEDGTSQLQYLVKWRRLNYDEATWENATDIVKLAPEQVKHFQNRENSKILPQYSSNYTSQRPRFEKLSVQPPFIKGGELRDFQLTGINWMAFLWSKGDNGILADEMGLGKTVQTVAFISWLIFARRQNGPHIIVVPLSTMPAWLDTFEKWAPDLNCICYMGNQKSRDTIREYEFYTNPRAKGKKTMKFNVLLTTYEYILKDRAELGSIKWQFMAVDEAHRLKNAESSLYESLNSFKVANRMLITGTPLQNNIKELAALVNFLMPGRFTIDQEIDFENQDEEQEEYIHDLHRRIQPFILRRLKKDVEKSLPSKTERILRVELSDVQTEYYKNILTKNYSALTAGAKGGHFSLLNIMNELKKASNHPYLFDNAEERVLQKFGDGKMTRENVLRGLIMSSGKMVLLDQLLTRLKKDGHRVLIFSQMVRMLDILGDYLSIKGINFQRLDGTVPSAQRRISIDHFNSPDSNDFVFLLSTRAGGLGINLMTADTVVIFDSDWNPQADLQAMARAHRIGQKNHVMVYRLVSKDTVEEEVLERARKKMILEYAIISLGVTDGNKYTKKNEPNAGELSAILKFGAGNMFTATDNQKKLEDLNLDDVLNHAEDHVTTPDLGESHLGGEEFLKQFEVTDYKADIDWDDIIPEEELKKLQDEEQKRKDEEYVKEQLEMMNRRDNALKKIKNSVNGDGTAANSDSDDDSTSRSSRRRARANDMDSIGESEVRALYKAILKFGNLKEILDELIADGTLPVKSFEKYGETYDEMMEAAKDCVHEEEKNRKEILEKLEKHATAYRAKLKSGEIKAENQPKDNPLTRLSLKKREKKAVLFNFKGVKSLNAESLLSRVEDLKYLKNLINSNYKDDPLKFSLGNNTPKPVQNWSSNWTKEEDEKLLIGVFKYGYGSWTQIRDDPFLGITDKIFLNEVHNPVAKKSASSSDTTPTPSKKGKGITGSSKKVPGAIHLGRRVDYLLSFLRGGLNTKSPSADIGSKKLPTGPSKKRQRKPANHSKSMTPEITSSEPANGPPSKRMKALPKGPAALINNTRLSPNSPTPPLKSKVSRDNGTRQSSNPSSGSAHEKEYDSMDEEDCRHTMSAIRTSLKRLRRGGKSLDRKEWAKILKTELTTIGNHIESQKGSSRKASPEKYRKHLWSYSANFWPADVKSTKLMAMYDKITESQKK
# Sequence of Sialic acid-binding Ig-like lectin 9 (Homo sapiens) (Q9Y336 whole entry): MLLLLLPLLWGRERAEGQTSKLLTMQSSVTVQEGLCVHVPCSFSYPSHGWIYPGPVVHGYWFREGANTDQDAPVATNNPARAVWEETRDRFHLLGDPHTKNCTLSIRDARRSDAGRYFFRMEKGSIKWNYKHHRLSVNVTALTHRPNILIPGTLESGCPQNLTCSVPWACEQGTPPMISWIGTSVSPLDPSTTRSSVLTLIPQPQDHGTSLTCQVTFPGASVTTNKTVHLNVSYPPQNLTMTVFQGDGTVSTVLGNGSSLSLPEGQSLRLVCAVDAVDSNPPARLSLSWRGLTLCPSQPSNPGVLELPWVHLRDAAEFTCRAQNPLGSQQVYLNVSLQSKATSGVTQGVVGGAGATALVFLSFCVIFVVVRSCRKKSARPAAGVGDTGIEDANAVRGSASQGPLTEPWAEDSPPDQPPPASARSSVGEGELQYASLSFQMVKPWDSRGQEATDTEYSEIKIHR
# Sequence of Protein translocase subunit SecA (Escherichia coli (strain K12)) (P10408 whole entry): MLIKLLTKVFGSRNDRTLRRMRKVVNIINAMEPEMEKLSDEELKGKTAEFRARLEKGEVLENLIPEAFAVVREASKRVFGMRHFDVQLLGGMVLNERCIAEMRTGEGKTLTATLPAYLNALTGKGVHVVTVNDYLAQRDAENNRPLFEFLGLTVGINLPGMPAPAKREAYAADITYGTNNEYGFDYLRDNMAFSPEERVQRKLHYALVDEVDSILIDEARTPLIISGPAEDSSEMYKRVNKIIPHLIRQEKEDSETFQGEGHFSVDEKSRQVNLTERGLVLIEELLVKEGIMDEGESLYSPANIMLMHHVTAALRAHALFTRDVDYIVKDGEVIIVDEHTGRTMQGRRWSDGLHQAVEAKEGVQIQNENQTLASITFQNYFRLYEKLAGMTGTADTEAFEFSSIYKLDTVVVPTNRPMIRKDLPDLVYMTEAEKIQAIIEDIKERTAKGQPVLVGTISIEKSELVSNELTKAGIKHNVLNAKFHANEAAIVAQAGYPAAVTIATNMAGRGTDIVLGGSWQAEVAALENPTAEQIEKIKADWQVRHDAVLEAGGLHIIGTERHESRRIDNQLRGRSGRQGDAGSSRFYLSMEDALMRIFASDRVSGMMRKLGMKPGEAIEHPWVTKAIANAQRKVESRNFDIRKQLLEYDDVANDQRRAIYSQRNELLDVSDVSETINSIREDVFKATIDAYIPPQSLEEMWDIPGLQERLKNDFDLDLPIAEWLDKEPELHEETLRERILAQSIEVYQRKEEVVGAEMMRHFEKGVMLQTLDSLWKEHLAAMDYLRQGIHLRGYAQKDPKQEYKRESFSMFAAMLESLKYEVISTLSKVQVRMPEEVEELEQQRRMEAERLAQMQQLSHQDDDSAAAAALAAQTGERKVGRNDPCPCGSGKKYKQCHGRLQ
Structure (SMILES),Percent Effect [1] [%],Percent Effect [2] [%],Percent Effect [3] [%],Percent Effect [4] [%],Percent Effect (Trypanosoma cruzi) [%],Percent Effect [5] [%],Percent Effect [6] [%],Percent Effect (Homo sapiens) [%],Percent Effect [7] [%],Percent Effect [8] [%],Percent Effect [9] [%]
Cc1cc(C)c(CNC(=O)N(C)CC2CCCCO2)c(=O)[nH]1 (configuration not stated),-3.05,7.89,2.98,-2.11,-8.84,3.06,14.2,30.1,4.41,9.76,-2.04
Cc1cnccc1CN1C[C@@H](O)[C@H](Oc2ccccc2)C1,4.34,-4.05,6.12,0.247,0.593,3.02,3.28,11.6,2.15,-1.3,-12.9
COc1cc(CN(C)C(=O)Cc2c(C)nn(C)c2C)ccc1OC(F)F,3.46,-9.72,-6.03,-7.7,-5.15,3.09,20.2,55.5,5.26,10.3,0.343
COCC1CC2(CCN(Cc3cnn(C)c3)CC2)CN1c1ncccn1 (configuration not stated),-2.97,13,0.218,12.7,7.38,-5.52,11.7,-19,7.53,18.5,-2.6
COc1ccc(Br)c(C(=O)NCC2CCN(C(=O)c3ccoc3)CC2)c1,-6.69,5.48,7.36,-0.134,0.783,3.18,12.4,7.16,5.38,17.5,-6.16
CCNC(=O)CCc1c(C)nc2cc(O)nn2c1C,-0.575,15.6,-428,4.55,5.43,4.63,16.9,23.5,2.91,12.2,-8.86
CN(Cc1ccccn1)C1COC2(CCN(Cc3nccs3)CC2)C1 (configuration not stated),-4.64,21.3,-8.85,-0.12,1.35,-57.5,12.8,5.05,5.21,20,-11.7
c1ccc(-c2noc3c2CN(CC2CC2)CC3)cc1,-4.27,2.74,-7.86,-1.17,-0.979,-0.455,6.92,11.2,4.3,10,0.0734
Cc1nc(C(C)(C)NC(=O)Nc2cccc(C#N)c2)no1,-4.07,5.48,3.16,8.84,8.81,-0.455,15.1,3.14,5.38,15,-4.58
NCC(=O)N1CCCC(c2cncc(Nc3ncccn3)n2)C1 (configuration not stated),-3.81,9.46,17.7,18,-2.57,-3.48,10.3,5.7,5.38,11.7,2.63
O=c1[nH]c(CCN2CCCC(Cn3cncn3)C2)nc2ccccc12 (configuration not stated),-4.26,13.5,0.62,16.8,6.78,0.924,2.33,14.5,4.95,11,-3.63
CNc1oc(-c2ccc(OC)c(S(=O)(=O)N3CCCCC3)c2)nc1C#N,-1.33,1.33,15.5,7.55,-5.7,-6.51,9.98,-4.26,5.29,2.56,-9.36
CN(CC1COc2ccccc2O1)C(=O)NCCCn1cncn1 (configuration not stated),-0.909,18.4,0.582,5.7,2.63,2.3,6.52,8.47,6.37,24.4,-11.6
CCOc1ccnc(N2CCN(C(=O)C(C)(C)C#N)CC2)n1,-5.28,15.8,-6.59,-2.59,-4.39,1.8,4.99,6.24,1.48,6.17,-2.03
N#Cc1c(F)cccc1N1CCN(S(=O)(=O)c2cccs2)CC1,-2.74,-8.22,3.3,3.95,3.33,13.2,8.16,55.5,-38.7,-52.5,48.5
CC(C)c1cc(NC(=O)CN2CCc3c(nc(C(C)C)n3C)C2)on1,-0.514,0,-3.17,8.75,2.62,-4.98,17.9,12,5.83,9.76,-7.27
CC(=O)N1CCCN(C(=O)c2oc(Br)cc2C)CC1,-0.989,10.8,-1.11,15.2,2.12,6.19,21.4,4.33,2.65,17.1,-7.7
COCC(=O)N1CCN(Cc2coc(-c3cccc(F)c3)n2)CC1,-5.28,0,2.98,4.95,-2.62,0,1.18,9.99,8.74,7.32,1.75
CC1COCCN1Cc1nc(-c2cccc(Br)c2)no1 (configuration not stated),-3.43,13.5,7.49,1.61,-8.4,2,17.7,24.7,0.493,1.24,-8.7
CN(CCC#N)C(=O)CN1CCCC1c1ccsc1 (configuration not stated),-7.51,0,-7.58,1.78,-3.62,0.924,-1.26,11.9,-2.97,-1.22,7.91
Cc1cc(C(=O)N2CCc3nnc(N)cc3C2)c(C)n1C1CC1,-4.88,8.86,-10.1,0.435,-1.95,-3.23,20.1,2.81,7.29,17.7,-16.9
O=C(C1CCOCC1)N1C[C@@H]2C[C@@H](c3nc(C4CC4)cs3)O[C@@H]2C1,0.171,16.4,-11.2,8.5,3.57,-11.6,13.8,1.09,11.5,21,0.447

# Source: ChEMBL document CHEMBL3988442, “University of Dundee, Small-Polar-MMV Screening Library” (2021)
